# Several values for one entry are separate records, joined by “and”; a condition that tells them apart may be missing. Equal entries are not always repeated. Measured potencies and affinities stand elsewhere.
# Tests used:
# [1] = test system: Klebsiella pneumoniae; conditions: Concentration 32 ug.mL-1; ASSAY_TEST Inhibition of Bacterial Growth; detection method Absorption (OD600); MEDIA CAMHB; plate type 384well; NBS; CORNING #3640; time 18 hr
# [2] = test system: Candida albicans; conditions: 32 ug/mL
# [3] = test system: Cryptococcus neoformans; conditions: Concentration 32 ug.mL-1; ASSAY_TEST Inhibition of Fungal Growth; detection method Resazurin; Absorption (OD600-OD570); plate type 384well; NBS; CORNING #3640
Compound,Inhibition [1] [%],Inhibition [2],Inhibition [3] [%]
COC1=C(C#N)C(c2ccccc2)C(C=O)=C(Cl)N1 (stereo not drawn),16.25,4.19%,-31.69
Cl.N#Cc1c(N)nc(NCCO)c(C#N)c1-c1ccccc1,7.62,1.4%,-7.17
COC(=O)C(=Cc1ccc([N+](=O)[O-])cc1)NC(=O)c1ccccc1,11.76,0.51%,-0.7
C#CCN(C)c1nc(NCCCC2CCN(Cc3ccccc3)CC2)c(C#N)cc1C#N,-7.79,3.51%,-58.85
CSC1=NC(=Cc2ccccc2)C(=O)N1C,-0.86,3.12%,-9.15
C#CCN(C)Cc1cc2cc(OCc3ccc(OC)c4ncccc34)ccc2n1C,-13.41,6.72%,-26.86
C#CCNC.O=C(O)C(=O)O,9.05,4.18%,-8.52
Cc1ccc(C(O)SNNc2nc(C)nc3c2c(C)nn3-c2ccccc2)cc1 (stereo not drawn),11.05,-0.04%,-5.24
C/C(Cc1ccccc1)=N\NC(=O)c1c[nH]c2ccccc12,-16.37,5.16%,2.61
N#CC1(Br)C(=NBr)Oc2ccc3ccccc3c2C1c1ccc([N+](=O)[O-])cc1 (stereo not drawn),-0.48,2.19%,-71.87
N#CC1=C(N)Oc2ccc3ccccc3c2C1,-0.19,0.68%,-44.07
O=C(NNCc1c[nH]c2ccccc12)c1cccc2ccccc12,7.23,1.53%,-1.11
N#C/C(=C\c1ccccc1Cl)C(=O)c1ccccc1,13.98,10.6%,-6.26
Cn1c(CNNC(=O)c2ccco2)cc2ccccc21,-22.42,1.4%,-3.17
CCOC(=O)C1=C(C)OC(N)=C(C#N)C1c1ccc([N+](=O)[O-])cc1 (stereo not drawn),12.45,-0.07%,-64.89
N#Cc1c(-c2cccc([N+](=O)[O-])c2)c2ccc3ccccc3c2oc1=O,,4.25% and -0.04% and 3.33%,
CC(=O)N1CC(=O)NC1=S,17.26,1.1%,1.05
C#CCNc1nc(N)c(C#N)c(-c2ccccc2)c1C#N,-20.09,2.85%,-2.34

Compound,Inhibition [1] [%],Inhibition [2],Inhibition [3] [%]
COc1ccccc1C1c2ccc3ccccc3c2OC(=NBr)C1(Br)C#N (stereo not drawn),11.44,0.7%,-47.56
C#CC[n+]1ccccc1N.[Br-],-10.26,1.82%,-3.96
COc1cc(C2c3ccc4ccccc4c3Oc3nc4c(c(N)c32)CCCC4)ccc1O.Cl (stereo not drawn),-2.62,-0.98%,-5.33
Cl.OCCCC1CCNCC1,3.57,1.52%,-1.05
Nc1c2c(nc3c1CC(c1c(Cl)cccc1Cl)C(=O)N3)CCCC2 (stereo not drawn),0.93,-0.19%,-92.02
N#CC1(Br)C(=NBr)Oc2ccc3ccccc3c2C1c1ccccc1 (stereo not drawn),-3,3.44%,-1.83
COc1cccc(C2c3ccc4ccccc4c3OC(=NBr)C2(Br)C#N)c1 (stereo not drawn),5.65,-0.64%,-51.44
O=C(Cc1c[nH]c2ccccc12)N/N=C/c1ccco1,10.08,-1.03%,-6.47
COc1[nH]c(=O)ccc1C#N,19.79,7.91%,-56.43
C#CCN(C)c1nc(NCCCCC2CCN(Cc3ccccc3)CC2)c(C#N)cc1C#N,0.44,3.03%,-41.21
CCOC(=O)C1=C(C)OC(N)=C(C#N)C1c1ccc(OC)c(OC)c1 (stereo not drawn),9.11,3.32%,-51.05
O=Cc1ccc(OCCO[N+](=O)[O-])cc1,8.5,5.46%,-2.32
Cn1cc(C(=O)NN)c2ccccc21,3.16,4.47%,7.89
COC(=O)C(NC(=O)c1ccccc1)=C(C)c1ccccc1,19.09,-0.01%,-1.2
CC1Cc2c(Br)nc3nc4c(c(N)c3c2NC1=O)CCCC4 (stereo not drawn),20.62,-0.9%,-91.63
CCOC(=O)c1c(C)nc(NCC2CCN(Cc3ccccc3)CC2)c(C#N)c1-c1ccccc1,9.84,2.46%,-54.17
N#Cc1cc(C#N)c(N2CCC(Cc3ccccc3)CC2)nc1N,-9.32,1.71%,-23.72
